According to the supplement of paper PMC10849652:
Of roughly 7,900 targets only a part is listed; those with a hit were picked by preference. About 0.6% of all pairs of compound and target were hits. Unmarked numbers belong to inactive results.

How the values were obtained:
Test in all cases: log2 fold change, soluble protein after heating vs DMSO (PISA); higher = thermal stabilisation; K562 cells, 10 uM, 30 min; active = over 0.2 and 3.5 SD of the protein, either way, in both replicates (recomputed)
bafetinib = compound: Cc1ccc(NC(=O)c2ccc(CN3CC[C@H](N(C)C)C3)c(C(F)(F)F)c2)cc1Nc1nccc(-c2cncnc2)n1 [bafetinib]
In short: (§1)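 Aliquots of K562 cells (2×10^6 cells/mL) treated with 10 μM compound for 30 min were heated for 3 min over 48°C-58°C. After pooling and extraction in PBS with 0.5% NP-40 at 4°C, soluble protein from a 21,000xg, 90 min spin was quantified by TMTpro 16plex LC-MS/MS with channel sums equalised. Thermal stability is expressed against control samples, from duplicates, as a log2 fold change.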

[1] = compound: Cc1cccc(CC(=O)N2CCc3c2ccc(-c2cn(C)c4ncnc(N)c24)c3F)n1
In short: as §1

nilotinib = compound: Cc1cn(-c2cc(NC(=O)c3ccc(C)c(Nc4nccc(-c5cccnc5)n4)c3)cc(C(F)(F)F)c2)cn1 [nilotinib]
In short: as §1

[2] = compound: Cc1nc(Nc2n[nH]c3c2CN(C(=O)N[C@H](CN(C)C)c2ccccc2)C3(C)C)c2sccc2n1
In short: as §1

dasatinib = compound: Cc1nc(Nc2ncc(C(=O)Nc3c(C)cccc3Cl)s2)cc(N2CCN(CCO)CC2)n1 [dasatinib]
In short: as §1

[3] = compound: Cc1ncc(-c2ccnc(Nc3ccc(S(C)(=O)=O)cc3)n2)n1C(C)C
In short: as §1

[4] = compound: Cn1cc(-c2ccc3c(c2)CCN3C(=O)Cc2cccc(C(F)(F)F)c2)c2c(N)ncnc21
In short: as §1

[5] = compound: Cn1cc(-c2ccc3nnc(C(F)(F)c4ccc5ncccc5c4)n3n2)cn1
In short: as §1

tipifarnib = compound: Cn1cncc1[C@@](N)(c1ccc(Cl)cc1)c1ccc2c(c1)c(-c1cccc(Cl)c1)cc(=O)n2C [tipifarnib]
In short: as §1

mubritinib = compound: FC(F)(F)c1ccc(/C=C/c2nc(COc3ccc(CCCCn4ccnn4)cc3)co2)cc1 [mubritinib]
In short: as §1

[6] = compound: NC(=O)Nc1cc(-c2cccc(F)c2)sc1C(=O)N[C@H]1CCCNC1
In short: as §1

[7] = compound: NC(=O)c1cnc(N[C@@H]2CCCC[C@@H]2N)nc1Nc1cccc(-n2nccn2)c1
In short: as §1

[8] = compound: NC1(c2ccc(-c3nc4ccn5c(=O)[nH]nc5c4cc3-c3ccccc3)cc2)CCC1
In short: as §1

[9] = compound: NCC(=O)Nc1ccc(-n2nc(C(F)(F)F)cc2-c2ccc3c(ccc4ccccc43)c2)cc1
In short: as §1

entinostat = compound: Nc1ccccc1NC(=O)c1ccc(CNC(=O)OCc2cccnc2)cc1 [entinostat]
In short: as §1

vorinostat = compound: O=C(CCCCCCC(=O)Nc1ccccc1)NO [vorinostat]
In short: as §1

citarinostat = compound: O=C(CCCCCCNC(=O)c1cnc(N(c2ccccc2)c2ccccc2Cl)nc1)NO [citarinostat]
In short: as §1

silmitasertib = compound: O=C(O)c1ccc2c(c1)nc(Nc1cccc(Cl)c1)c1ccncc12 [silmitasertib]
In short: as §1

[10] = compound: O=C1NC(=O)C(c2cnc3ccccn23)=C1c1cn2c3c(cc(F)cc13)CN(C(=O)N1CCCCC1)CC2
In short: as §1

[11] = compound: c1cc(OCCN2CCCCC2)cc(-c2n[nH]c3ccc(-c4nnc[nH]4)cc23)c1
In short: as §1

Sequence of UniProt Q330K2 (Q330K2 whole entry, looked up): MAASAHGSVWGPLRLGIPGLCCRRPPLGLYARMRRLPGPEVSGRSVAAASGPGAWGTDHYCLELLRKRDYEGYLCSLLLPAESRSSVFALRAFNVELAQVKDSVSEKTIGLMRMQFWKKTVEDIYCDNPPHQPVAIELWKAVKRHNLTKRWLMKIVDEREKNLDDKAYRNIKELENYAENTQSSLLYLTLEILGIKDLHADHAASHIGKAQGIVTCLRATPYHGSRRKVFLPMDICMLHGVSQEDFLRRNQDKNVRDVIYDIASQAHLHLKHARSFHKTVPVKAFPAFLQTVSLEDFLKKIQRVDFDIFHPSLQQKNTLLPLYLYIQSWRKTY
Sequence of UniProt Q9BUB5 (Q9BUB5 whole entry, looked up): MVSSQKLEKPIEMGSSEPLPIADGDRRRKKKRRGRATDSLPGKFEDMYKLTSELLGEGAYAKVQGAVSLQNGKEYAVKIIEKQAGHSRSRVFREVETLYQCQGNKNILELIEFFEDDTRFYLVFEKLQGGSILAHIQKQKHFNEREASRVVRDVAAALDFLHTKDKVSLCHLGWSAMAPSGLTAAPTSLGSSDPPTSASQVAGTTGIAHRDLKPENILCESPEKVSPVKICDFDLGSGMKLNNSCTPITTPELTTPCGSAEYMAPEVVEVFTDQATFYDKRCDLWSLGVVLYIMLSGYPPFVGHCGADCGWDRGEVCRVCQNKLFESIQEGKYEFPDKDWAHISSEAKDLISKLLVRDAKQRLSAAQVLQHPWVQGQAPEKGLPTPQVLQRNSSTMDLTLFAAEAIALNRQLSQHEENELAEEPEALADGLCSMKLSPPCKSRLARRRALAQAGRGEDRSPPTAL
Sequence of UniProt Q15102 (Q15102 whole entry, looked up): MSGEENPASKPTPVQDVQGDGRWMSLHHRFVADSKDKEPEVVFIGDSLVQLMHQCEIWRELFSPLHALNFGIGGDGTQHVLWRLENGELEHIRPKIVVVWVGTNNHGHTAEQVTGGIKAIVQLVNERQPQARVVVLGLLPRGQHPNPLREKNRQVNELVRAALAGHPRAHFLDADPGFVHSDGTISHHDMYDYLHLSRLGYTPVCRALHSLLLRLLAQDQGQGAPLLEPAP
Sequence of UniProt Q16621 (Q16621 whole entry, looked up): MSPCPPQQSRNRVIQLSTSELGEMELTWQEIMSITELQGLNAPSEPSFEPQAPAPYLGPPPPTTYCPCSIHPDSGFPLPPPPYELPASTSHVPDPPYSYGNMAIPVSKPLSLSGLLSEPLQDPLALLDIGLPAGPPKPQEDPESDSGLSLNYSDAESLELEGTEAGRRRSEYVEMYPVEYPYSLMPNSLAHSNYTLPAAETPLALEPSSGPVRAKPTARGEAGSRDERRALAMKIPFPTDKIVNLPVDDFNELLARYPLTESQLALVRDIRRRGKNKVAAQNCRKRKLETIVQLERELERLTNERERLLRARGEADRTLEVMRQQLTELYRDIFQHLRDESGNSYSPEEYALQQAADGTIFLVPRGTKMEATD
Sequence of UniProt Q14978 (Q14978 whole entry, looked up): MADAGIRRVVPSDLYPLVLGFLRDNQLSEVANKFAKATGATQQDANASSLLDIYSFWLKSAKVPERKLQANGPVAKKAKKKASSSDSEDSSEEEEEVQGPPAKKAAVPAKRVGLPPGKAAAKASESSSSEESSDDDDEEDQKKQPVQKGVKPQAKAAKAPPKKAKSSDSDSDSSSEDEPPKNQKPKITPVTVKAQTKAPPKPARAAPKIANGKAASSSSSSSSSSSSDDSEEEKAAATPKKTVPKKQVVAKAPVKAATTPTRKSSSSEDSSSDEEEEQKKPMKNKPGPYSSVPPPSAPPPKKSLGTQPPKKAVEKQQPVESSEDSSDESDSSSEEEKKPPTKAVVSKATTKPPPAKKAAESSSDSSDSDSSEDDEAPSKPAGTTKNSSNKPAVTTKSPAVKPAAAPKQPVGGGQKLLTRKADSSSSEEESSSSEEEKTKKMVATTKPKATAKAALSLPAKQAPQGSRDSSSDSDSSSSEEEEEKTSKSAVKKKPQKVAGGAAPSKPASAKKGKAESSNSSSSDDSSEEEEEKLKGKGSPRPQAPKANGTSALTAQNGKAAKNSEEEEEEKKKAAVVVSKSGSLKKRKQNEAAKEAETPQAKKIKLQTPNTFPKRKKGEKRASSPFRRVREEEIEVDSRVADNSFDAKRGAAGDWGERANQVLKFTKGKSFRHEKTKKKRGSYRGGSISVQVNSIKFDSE
Sequence of UniProt Q9NXX6 (Q9NXX6 whole entry, looked up): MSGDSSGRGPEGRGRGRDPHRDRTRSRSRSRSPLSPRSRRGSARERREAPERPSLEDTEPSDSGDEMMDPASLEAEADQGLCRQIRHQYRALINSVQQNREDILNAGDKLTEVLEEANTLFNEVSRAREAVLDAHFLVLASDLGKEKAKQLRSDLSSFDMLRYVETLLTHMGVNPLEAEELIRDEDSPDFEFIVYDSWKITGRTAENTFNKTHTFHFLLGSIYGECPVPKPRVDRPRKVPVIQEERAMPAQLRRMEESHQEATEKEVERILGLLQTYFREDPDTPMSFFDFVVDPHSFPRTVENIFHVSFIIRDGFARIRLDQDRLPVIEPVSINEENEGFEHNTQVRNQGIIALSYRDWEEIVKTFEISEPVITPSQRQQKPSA
Sequence of UniProt Q16656 (Q16656 whole entry, looked up): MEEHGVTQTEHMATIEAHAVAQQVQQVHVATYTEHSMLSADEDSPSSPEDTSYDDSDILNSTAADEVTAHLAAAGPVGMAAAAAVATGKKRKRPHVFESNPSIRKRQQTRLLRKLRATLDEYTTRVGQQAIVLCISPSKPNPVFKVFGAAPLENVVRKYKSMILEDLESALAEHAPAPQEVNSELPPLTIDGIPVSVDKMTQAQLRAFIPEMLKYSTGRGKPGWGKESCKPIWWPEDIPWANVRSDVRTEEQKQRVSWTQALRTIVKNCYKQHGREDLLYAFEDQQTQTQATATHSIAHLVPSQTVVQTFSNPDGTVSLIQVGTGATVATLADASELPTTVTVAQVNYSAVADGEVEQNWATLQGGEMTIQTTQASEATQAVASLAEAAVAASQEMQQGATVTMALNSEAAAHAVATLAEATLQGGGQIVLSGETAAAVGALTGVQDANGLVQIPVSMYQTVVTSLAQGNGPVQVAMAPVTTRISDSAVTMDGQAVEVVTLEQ

Row | Target | log2 fold change (bafetinib) | log2 fold change [1] | log2 fold change (nilotinib) | log2 fold change [2] | log2 fold change (dasatinib) | log2 fold change [3] | log2 fold change [4] | log2 fold change [5] | log2 fold change (tipifarnib) | log2 fold change (mubritinib) | log2 fold change [6] | log2 fold change [7] | log2 fold change [8] | log2 fold change [9] | log2 fold change (entinostat) | log2 fold change (vorinostat) | log2 fold change (citarinostat) | log2 fold change (silmitasertib) | log2 fold change [10] | log2 fold change [11]
1 | MRPL47 (UniProt Q9HD33) | 0.264 | -0.263 | -0.124 | 0.118 | 0.016 | 0.073 | -0.174 | -0.085 | 0.103 | -0.029 | 0.024 | 0.058 | 0.039 | 0.057 | 0.028 | -0.195 | -0.087 | -0.021 | -0.011 | 0.336
2 | NFE2 (UniProt Q16621) | -0.048 | -0.13 | -0.063 | -0.068 | -0.016 | -0.071 | -0.051 | -0.08 | -0.066 | 0.026 | 0.035 | -0.049 | -0.091 | -0.062 | -0.024 | 0.055 | 0.04 | 0.145 | -0.037 | 0.006
3 | NSMCE4A (UniProt Q9NXX6) | -0.145 | -0.144 | 0.189 | -0.254 | -0.051 | 0.03 | 0.025 | -0.131 | 0.026 | 0.552 (active) | 0.181 | 0.059 | 0 | -0.023 | -0.087 | -0.155 | -0.018 | 0.149 | -0.038 | -0.067
4 | PAFAH1B3 (UniProt Q15102) | 0.003 | 0.058 | 0.008 | -0.031 | -0.065 | -0.011 | 0.192 | 0.039 | -0.163 | 0.075 | -0.036 | -0.012 | -0.066 | -0.019 | 0.057 | 0.043 | -0.045 | -0.045 | -0.108 | -0.028
5 | MKNK1 (UniProt Q9BUB5) | 0.088 | 0.057 | 0 | 0.059 | -0.115 | -0.04 | 0.117 | -0.183 | -0.101 | 0.03 | 0.226 | -0.157 | -0.158 | -0.059 | -0.026 | -0.025 | 0.025 | 0.012 | 0.019 | -0.042
6 | NOLC1 isoform 2 (UniProt Q14978) | 0.105 | -0.031 | 0.1 | -0.1 | 0.145 | -0.376 (active) | -0.013 | 0.02 | 0.027 | -0.031 | 0.149 | -0.031 | -0.011 | 0.014 | -0.043 | 0.009 | 0.109 | -0.037 | -0.037 | -0.183
7 | NDUFAF6 (UniProt Q330K2) | -0.178 | 0.014 | 0.01 | -0.096 | -0.064 | 0.017 | 0.01 | 0 | -0.11 | 0.028 | 0 | -0.152 | -0.291 | 0 | 0.026 | 0.122 | 0.086 | -0.02 | -0.065 | -0.031
8 | NRF1 isoform 4 (UniProt Q16656) | -0.057 | 0.023 | -0.099 | -0.152 | -0.123 | -0.042 | 0.054 | -0.096 | 0.022 | 0.035 | 0.021 | -0.088 | -0.129 | -0.037 | 0.056 | 0.047 | 0.039 | -0.02 | -0.064 | 0.04
